The record followed here is ChEMBL document CHEMBL3988442, “University of Dundee, Small-Polar-MMV Screening Library” (2021).

In all, about 66,000 compounds went through this assay and about 960 (1.5%) showed an effect of 50% or more. Shown is part of a subset that was picked to be rich in strong results.

For this assay, the system named is Trypanosoma brucei. In words: Trypanosoma brucei 72 hour study. Type of assay: functional, organism-based. More on the design: scale not given: in the data most compounds retested in dose-response had high values.

With `CC(C)CC(=O)N1CCC2(CC1)COCCN2Cc1ccc(F)cc1.O=C(O)C(F)(F)F`, the “Percent Effect” value (30 µM, 30.03 µM) came to 17.24%.
Regarding `COc1ccc(C[C@H]2CNCC[C@@H]2OC)cc1.O=C(O)C(F)(F)F`, the “Percent Effect” value (30.3 µM, […]) is reported as -9.891%.
Turning to `C[C@@H]1CN(S(C)(=O)=O)C[C@]12CCN(Cc1cccnc1)C2=O.O=C(O)C(F)(F)F`, the “Percent Effect” value (30.3 µM, […]) is listed as -31.63%.
Turning to `Cc1cc(Cl)c(C)c(S(=O)(=O)N2CCN(Cc3ccncc3)CC2)c1Cl`, where the note is “30 µM, 30.03 µM”, the “Percent Effect” value is listed as -52.63%.
As to `CNC(=O)[C@@H]1CN(C(=O)C2CCC2)C[C@H]1c1ccnc(N2CCCC2)n1.Cl`, the “Percent Effect” value (30.3 µM, […]) turned out to be 8.722%.
Same read-out and setting: the same measure for `Cn1cc(CCC(=O)N2C[C@@H]3CC[C@H](C2)N(Cc2ccccn2)C3)cn1`: 7.516%.
As for `CC(C)c1cc(NC(=O)CN2CCCC2c2noc(C(C)C)n2)on1` (stereo not drawn), the “Percent Effect” value by setting is: (10 µM) -43.85%; (30.3 µM, […]) 0.3759%.
With `CN(C(=O)NCc1ccncc1)C1CCCN(c2ccccc2)C1=O` (stereo not drawn), where the note is “10 µM”, the “Percent Effect” value is -27.33%.
As to `COCCN1CCC2(CC1)CC(c1cccnc1)CO2.O=C(O)C(F)(F)F` (stereo not drawn), the “Percent Effect” value (30.3 µM, […]) is recorded as -48.93%.
As for `Cc1c(C)n2c(SCC(=O)N3CCCCC3)nnc2[nH]c1=O`, the “Percent Effect” value (30.3 µM, […]) is recorded as -16.73%.
On the same count and under the same terms, the same measure for `Cl.O=C1CC2(CCCNC2)C(=O)N1Cc1cccc(Cl)c1` (stereo not drawn): 2.467%.
`CCC(C)NC(=O)Cn1c(Nc2cc(C)cc(C)c2)nc(C)cc1=O` (stereo not drawn): the “Percent Effect” value (30 µM, 30.03 µM) is -43.03%.
As for `Cc1ccc(NCc2cncc3c2CCN(Cc2ccccn2)C3)nn1.Cl.Cl`, under “30.3 µM, […]”, the “Percent Effect” value is listed as -48.05%.
Still for that read-out and setting: the same measure for `O=C(O)C(F)(F)F.O=C([C@H]1CC[C@@H]2[C@@H](CCN2Cc2nccs2)O1)N1CCOCC1`: -77.67%; for `NC[C@H]1CC[C@H](C(NC(=O)C2CC2)c2ccccn2)CC1` (stereo partly drawn): -27.22%; for `C/C(=C\c1ccccc1)CN1CCCC(c2nnc3n2CCNCC3)C1.Cl` (stereo not drawn): -29.45%.
On to `O=C(O)C(F)(F)F.O=C(O)C(F)(F)F.O=C1CC(c2ccncc2)C2(CCN(Cc3ccc(F)cc3)CC2)N1` (stereo not drawn), for which the “Percent Effect” value (30 µM, 30.03 µM) came to 27.71%.
Turning to `Cc1ccc(CN2CCC[C@]3(C(=O)O)CN(CC4CC4)C[C@@H]3C2)s1.O=C(O)C(F)(F)F.O=C(O)C(F)(F)F`, the “Percent Effect” value (30.3 µM, […]) is listed as -73.23%.
As for `CCCn1c(C)c(CC(=O)NCCC(N)=O)c2c1CC(C)(C)CC2=O`, the “Percent Effect” value (30 µM, 30.03 µM) is -41.08%.
Consider `Cc1nc(NC(=O)c2ccc(-n3ncc(C#N)c3N)cc2)sc1C`, for which the “Percent Effect” value (10 µM) is reported as -25.11%.
For `Cc1cnn(CC2CCCN2Cc2nc(N)c3ccccc3n2)c1` (stereo not drawn), the “Percent Effect” value (30.3 µM, […]) was 51.47% and the “Percent Effect” value (10 mM, 10 mM as filed; unlikely as a test dose) was -16.65%.
For the compound `Cc1cnn(CC2CCCCN2Cc2nc(N)c3ccccc3n2)c1` (stereo not drawn), the “Percent Effect” value (30 µM, 30.03 µM) was 14.94%.
Take `Nc1nc(CN2CCCC2Cn2cncn2)nc2ccccc12` (stereo not drawn): the “Percent Effect” value (10 µM) is -61.59%.
With `COCCN1CCn2cc(CNC(=O)c3cnn(C)c3)nc2C1.O=C(O)C(F)(F)F`, the “Percent Effect” value (30 µM, 30.03 µM) is given as -33.8%.
As for `CC(C)CN1C[C@H]2C[C@H](C(=O)NC3CCC3)[C@@H](C1)O2.O=C(O)C(F)(F)F`, the “Percent Effect” value (30.3 µM, […]) is -44.07%.
With `Clc1cccc(-c2cccc(N3CCC(NC4CCOCC4)CC3)c2)c1`, the “Percent Effect” value (30 µM, 30.03 µM) is 100.7%.
Same read-out and setting: the same measure for `Cc1ccc(-c2cccc(N3CCC(NC4CCOCC4)CC3)c2)cc1`: 8.614%; for `COc1cccc(-c2cccc(N3CCC(N[C@@H]4CCOC4)CC3)c2)c1`: 9.147%.
Consider `COC(=O)c1ccc(CNCc2ccn(C)n2)cc1`, for which the “Percent Effect” value (30.3 µM, […]) was -7.529%.
Still for that read-out and setting: the same measure for `O=C(O)C(F)(F)F.O=C(O)C(F)(F)F.O=C1CCC2(CCN(Cc3ccc(F)cc3)CC2)N1CCN1CCCC1`: -27.18%; for `Cc1nccc(-c2cccc(NCC(=O)N3CCOC(C)C3)c2)n1` (stereo not drawn): 18.9%.
For `Cc1nccc(-c2cccc(NCC(=O)N3CCc4sccc4C3)c2)n1`, the “Percent Effect” value (30 µM, 30.03 µM) is 51.17%.
For the compound `Cc1nccc(-c2cccc(NCC(=O)N3CCNC(=O)C3)c2)n1`, the “Percent Effect” value (30.3 µM, […]) was found to be 13.04%.
`Cc1nccc(-c2cccc(NCC(=O)N3CCCCCCC3)c2)n1`: the “Percent Effect” value (30 µM, 30.03 µM) is on record as -43.47%.
On to `Cc1nccc(-c2cccc(NCC(=O)N3CCOCC3)c2)n1`, for which the “Percent Effect” value (30.3 µM, […]) is recorded as 18.69%.
In the case of `Cc1nccc(-c2cccc(NCC(=O)N3CCCC(C)C3)c2)n1` (stereo not drawn), the “Percent Effect” value (30.3 µM, […]) turned out to be 89.85%.
In the case of `COc1cc(CNCC2CN(C3CC3)CCO2)cc(OC)c1.Cl` (stereo not drawn), the “Percent Effect” value (30 µM, 30.03 µM) is recorded as 10.22%.
The same measure, in the same setting: the same measure for `CC(C)CN1CCN(C(=O)c2ccncc2F)Cc2cccnc21.O=C(O)C(F)(F)F.O=C(O)C(F)(F)F`: -15.43%.
With `NC1C=C(C(F)(F)F)NC=C1c1ccc(Cl)cc1` (stereo not drawn), the “Percent Effect” value (30.3 µM, […]) is -11.05%.
Same read-out and setting: the same measure for `COc1cccc(N2CCC(CNc3cc(C)nc4ncnn34)C2)c1` (stereo not drawn): -742.4%.
Turning to `COc1cccc(N2CCC(CNCc3cccc(C#N)c3)C2)c1` (stereo not drawn), the “Percent Effect” value is 77.75% (30.3 µM, […]) and -19.99% (10 mM, 10 mM as filed; unlikely as a test dose).
Regarding `COc1ccccc1N1CCC(CNCc2ccc(C#N)cc2)C1` (stereo not drawn), the “Percent Effect” value reads like this: (30.3 µM, […]) 92.2%; (10 mM, 10 mM as filed; unlikely as a test dose) 66.86%.
As to `COc1ccccc1N1CCC(CNCc2cccc(OC)c2OC)C1` (stereo not drawn), for the setting “30 µM, 30.03 µM”, the “Percent Effect” value stood at 106.6%.
In the case of `COc1ccc(CNCC2CCN(c3ccccc3OC)C2)cc1O` (stereo not drawn), the “Percent Effect” value was 47.62% (30.3 µM, […]) and -24.56% (10 mM, 10 mM as filed; unlikely as a test dose).
For `COc1ccccc1N1CCC(CNCc2cccc(C#N)c2)C1` (stereo not drawn), the “Percent Effect” value (30 µM, 30.03 µM) stood at 38.86%.
The same measure, in the same setting: the same measure for `COc1cccc(N2CCC(CNC(=O)NCc3ccco3)C2)c1` (stereo not drawn): 0.1518%; for `COc1ccccc1N1CCC(CNCc2cccc(O)c2)C1` (stereo not drawn): -1.533%.
Consider `COc1cccc(CNCC2CCN(CC(C)O)CC2)c1OC` (stereo not drawn), for which the “Percent Effect” value (10 µM) was -41.05%.
